From PubChem BioAssay (EPA / NIEHS) come the findings set out here.

SMILES strings stand for the structures. Several values for one entry are separate records, joined by “and”; a condition that tells them apart may be missing. Equal entries are not always repeated. Inconclusive results are not listed. Activity calls are given as the source filed them. How the source made its calls, unless noted: active means hit-call score of the fitted dose curve at least 0.9, where 1 is the maximum; inactive means score below 0.9.

Test system in the first experiment: not listed separately
Description: CCTE_Deisenroth_DEVTOX-GLR_Endo_CellCount: Viability Assessment in CCTE's DevTox GLR-Endo Assay, Deisenroth Lab (AID 2284420). An outline of the steps: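 RUES2-GLR pluripotent cells seeded 24 h, then differentiated 48 h in defined media with two chemical exposures 24 h apart. Nuclei counted by high-content imaging; 10-point 1 nM–200 uM series; percent change versus 0.2% DMSO.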
For `O=C1NC(=O)C(c2ccccc2)(c2ccccc2)N1`, the molecule was classed as inactive.

As to `O=C(O)c1cccnc1`, the molecule was classed as inactive.

Turning to `CC(=O)CC(c1ccccc1)c1c(O)c2ccccc2oc1=O` (stereo unspecified), the result was inactive.

As for `Cc1cn([C@H]2C=C[C@@H](CO)O2)c(=O)[nH]c1=O`, the outcome was inactive.

The subject of a further experiment is SRY-box transcription factor 17 (SOX17) Protein Expression, Deisenroth Lab, SOX17 (gene 64321). The experiment is described as follows: CCTE_Deisenroth_DEVTOX-GLR_Pluri_SOX17: CCTE's DevTox GLR-Pluri Assay Evaluation of SRY-box transcription factor 17 (SOX17) Protein Expression, Deisenroth Lab (AID 2284427; active means hit-call score of the fitted dose curve at least 0.9, where 1 is the maximum). An outline of the steps: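 RUES2-GLR pluripotent cells were induced toward endoderm over 48 h and received two compound doses 24 h apart, in a 10-point series from 1 nM to 200 uM. The percentage of SOX17+ cells among total cells was measured by high-content imaging and reported minus the 0.2% DMSO control.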
As for `O=C(O)c1cccnc1`, the molecule was classed as inactive.

For the molecule `CC(=O)CC(c1ccccc1)c1c(O)c2ccccc2oc1=O` (stereo unspecified), the call was inactive.

In the case of `Cc1cn([C@H]2C=C[C@@H](CO)O2)c(=O)[nH]c1=O`, the result was inactive.

The test system of the next experiment is SRY-box transcription factor 2 (SOX2) Protein Expression, Deisenroth Lab, SOX2 (gene 6657). Description: CCTE_Deisenroth_DEVTOX-GLR_Pluri_SOX2: CCTE's DevTox GLR-Pluri Assay Evaluation of SRY-box transcription factor 2 (SOX2) Protein Expression, Deisenroth Lab (AID 2284428). An outline of the steps:
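RUES2-GLR human pluripotent cells, two exposures 24 h apart over 48 h differentiation; 10-point series 1 nM - 200 uM. High-content imaging gives SOX2+ cells divided by cell count, reported as percent change versus 0.2% DMSO.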
`O=C1NC(=O)C(c2ccccc2)(c2ccccc2)N1`: the half-maximal activity concentration (AC50) was 150 µM (active).

For the molecule `O=C(O)c1cccnc1`, the result was inactive.

Turning to `CC(=O)CC(c1ccccc1)c1c(O)c2ccccc2oc1=O` (stereo unspecified), the call was inactive.

`Cc1cn([C@H]2C=C[C@@H](CO)O2)c(=O)[nH]c1=O`: the molecule was called inactive.

For another experiment, the system named is Brachyury (BRA) Protein Expression, Deisenroth Lab, TBXT (gene 6862). Description: CCTE_Deisenroth_DEVTOX-GLR_Pluri_BRA: CCTE's DevTox GLR-Pluri Assay Evaluation of Brachyury (BRA) Protein Expression, Deisenroth Lab (AID 2284429; active means hit-call score of the fitted dose curve at least 0.9, where 1 is the maximum). An outline of the steps: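 An inducible fluorescent BRA reporter in RUES2-GLR cells tracks mesoderm differentiation. Compounds (10 concentrations, 1 nM - 200 uM) are dosed twice within a 48-h differentiation. The endpoint subtracts the 0.2% DMSO control from percent BRA+ cells.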
For `O=C1NC(=O)C(c2ccccc2)(c2ccccc2)N1`, the half-maximal activity concentration (AC50) is 152 µM (active).

Regarding `O=C(O)c1cccnc1`, the result was inactive.

For the molecule `CC(=O)CC(c1ccccc1)c1c(O)c2ccccc2oc1=O` (stereo unspecified), the call was inactive.

With `Cc1cn([C@H]2C=C[C@@H](CO)O2)c(=O)[nH]c1=O`, the molecule was called inactive.

Test system in another experiment: not listed separately
Description: CCTE_Deisenroth_DEVTOX-GLR_Pluri_CellCount: Viability Assessment in CCTE's DevTox GLR-Pluri Assay Evaluation of Total Cell Counts, Deisenroth Lab (AID 2284430). As for the experimental part:
CCTE_Deisenroth_DEVTOX-GLR_Pluri assay is a cell-based, multiplex-readout assay that uses RUES2-GLR, a human pluripotent cell line, with measurements taken at 48 hours after chemical dosing in a 384-well microplateCCTE_Deisenroth_DEVTOX-GLR_Pluri_CellCount is 1 of 4 assay components calculated from the CCTE_Deisenroth_DEVTOX-GLR_Pluri assay and it measures cell count. Using fluorescent nuclei staining, gain-of-signal activity can be used to understand changes in cell viability with fluorescent microscopy. It is designed to make measurements of nuclei counts as a surrogate for cell number, as detected with optical fluorescence microscopy by Perkin Elmer Harmony nuclei detection algorithm. To generalize the intended target to other relatable targets, this assay component is annotated to the cell cycle intended target family, where the subfamily is cytotoxicity.Data from the assay component CCTE_Deisenroth_DEVTOX-GLR_Pluri_CellCount was analyzed as 1 assay endpoint. The endpoint the percent change in the cell count relative to the 0.2% DMSO control in the CCTE_Deisenroth_DEVTOX-GLR_Pluri assay. Furthermore, this assay endpoint can be referred to as a primary readout, because this assay has produced multiple assay endpoints where this one serves as a measure of cytotoxicity.
All assay protocols are aligned to the DevTox GLR-Endo assay workflow. Cells are seeded into 384-well microplates for 24 hours prior to initiating differentiation in defined media for a total duration of 48 hours. A total of two chemical exposures are administered in 24-hour intervals during the 48-hour differentiation period. At the assay termination point, cells are fixed and stained with a fluorescent dye demarcating the nucleus. High-content imaging is used to acquire brightfield and fluorescent channel images across 5 fields per well. Cell identification and mean biomarker fluorescence intensities are calculated with image analysis software to determine the total cell counts for viability assessment and the biomarker expression frequency for each lineage-dependent assay. A typical experimental design tests a 10-point concentration series (1 nM - 200 uM) for 28 compounds in single technical replicate. Assay plate controls include non-differentiated pluripotent cells (baseline control), lineage-specific differentiated cells (differentiation control), and DMSO solvent exposed differentiated cells (solvent control). Experiments typically comprise a minimum of four experimental replicates (n=4).
As for `O=C1NC(=O)C(c2ccccc2)(c2ccccc2)N1`, the AC50 is 100 µM (active).

Consider `O=C(O)c1cccnc1`, for which the outcome was inactive.

In the case of `CC(=O)CC(c1ccccc1)c1c(O)c2ccccc2oc1=O` (stereo unspecified), the molecule was classed as inactive.

Consider `Cc1cn([C@H]2C=C[C@@H](CO)O2)c(=O)[nH]c1=O`, for which the outcome was inactive.

The next experiment deals with TTR (gene 7276). The experiment is described as follows: CCTE_GLTED_hTTR_0.125uM: CCTE's human Transthyretin (hTTR) Inhibition Assay, with 0.125uM TTR, Great Lakes Toxicology and Ecology Division (GLTED) Lab (AID 2284431).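 Further: hits lower the fluorescence signal relative to DMSO baseline.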 An outline of the steps: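 Cell-free displacement of ANSA probe from 0.125uM TTR after 2 h incubation with chemical. Fluorescence read at 380 nm excitation/475 nm emission; loss of signal relative to DMSO indicates T4-site displacement.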
Consider `O=C1c2c(O)cccc2Cc2cccc(O)c21`, for which the concentration at half-maximal activity (AC50) is 22 µM (active).

Consider `CCC(C)N(C)C(=O)c1cc2ccccc2c(-c2ccccc2Cl)n1` (stereo unspecified), for which the half-maximal activity concentration (AC50) was 27.1 µM (active).

For the molecule `O=C1OC(c2ccc(O)cc2)(c2ccc(O)cc2)c2ccccc21`, the AC50 is 0.056 µM (active).

With `S=c1[nH]c2ccccc2s1`, the concentration at half-maximal activity (AC50) is 4.06 µM (active).

Turning to `CC(=O)CC(c1ccccc1)c1c(O)c2ccccc2oc1=O` (stereo unspecified), the AC50 was 7.34 µM (active) and 4.39 µM (active).

As for `CCCCCCCCCCCCCCOS(=O)(=O)O`, the half-maximal activity concentration (AC50) was 1.9 µM (active).

Take `O=Cc1ccccc1C=O`: the AC50 was 0.121 µM (active).

Take `Cc1c(C)c2c(c(C)c1O)CCC(C)(COc1ccc(CC3SC(=O)NC3=O)cc1)O2` (stereo unspecified): the AC50 was 2.31 µM (active).

As to `Cc1cc(Cc2ccc(N)c(C)c2)ccc1N`, the AC50 is 9.71 µM (active).

With `O=C(O)c1[nH]n(-c2ccc(S(=O)(=O)O)cc2)c(=O)c1N=Nc1ccc(S(=O)(=O)O)cc1`, the half-maximal activity concentration (AC50) was 17.8 µM (active).

Regarding `CCCCc1nc2cccnc2n1Cc1ccc(-c2ccccc2-c2nnn[nH]2)cc1`, the AC50 is 7.22 µM (active).

On to `O=C(NS(=O)(=O)/C=C/c1cccs1)c1ccc(F)cc1Br`, for which the AC50 was 7.75 µM (active).
